Source: PubChem BioAssay (EPA / NIEHS)
Inconclusive results are not listed. Activity calls are given as the source filed them. The calls were made as follows, unless noted: active = hit-call score of the fitted dose curve at least 0.9, where 1 is the maximum; inactive = score below 0.9.

Columns and labels:
[1] = target: Retinoic acid receptor RXR-alpha (Homo sapiens) (UniProt P19793); assay: OT_NURR1_NURR1RXRa_1440: Odyssey Thera (OT) 24-hour HEK293T Protein Complementation Assay for Nurr1/retinoid X receptor (RXR) (AID 2283386; active = hit-call score of the fitted dose curve at least 0.9, where 1 is the maximum)
Retinoic acid receptor RXR-alpha (Homo sapiens), sequence (P19793 whole entry, looked up, the tested form may be a part): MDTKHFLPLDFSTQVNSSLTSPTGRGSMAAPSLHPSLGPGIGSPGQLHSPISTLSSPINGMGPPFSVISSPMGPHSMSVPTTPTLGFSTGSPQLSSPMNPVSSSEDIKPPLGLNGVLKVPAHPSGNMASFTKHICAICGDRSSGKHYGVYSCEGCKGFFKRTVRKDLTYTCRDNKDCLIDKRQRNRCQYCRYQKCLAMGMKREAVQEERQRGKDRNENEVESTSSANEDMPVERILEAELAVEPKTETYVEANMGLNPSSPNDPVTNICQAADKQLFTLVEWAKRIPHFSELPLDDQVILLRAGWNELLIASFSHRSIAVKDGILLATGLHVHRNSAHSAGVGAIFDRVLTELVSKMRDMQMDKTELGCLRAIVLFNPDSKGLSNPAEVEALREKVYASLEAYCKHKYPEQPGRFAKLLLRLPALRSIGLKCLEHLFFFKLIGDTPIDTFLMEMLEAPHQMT
Summary of the method: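 HEK293T protein-fragment complementation of Nurr1 and RXRα fused to reporter fragments; compounds 24 h. Fluorescence gain from reconstituted reporter fitted versus DMSO.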

[2] = target: Peroxisome proliferator-activated receptor gamma (Homo sapiens) (UniProt P37231); assay: OT_PPARg_PPARgSRC1_0480: Odyssey Thera (OT) 8-hour Protein-Complementation Assay for Peroxisome Proliferator-activated Receptor Gamma / SRC-1 Co-activator (AID 2283387; active = hit-call score of the fitted dose curve at least 0.9, where 1 is the maximum)
Peroxisome proliferator-activated receptor gamma (Homo sapiens), sequence (P37231 whole entry, looked up, the tested form may be a part): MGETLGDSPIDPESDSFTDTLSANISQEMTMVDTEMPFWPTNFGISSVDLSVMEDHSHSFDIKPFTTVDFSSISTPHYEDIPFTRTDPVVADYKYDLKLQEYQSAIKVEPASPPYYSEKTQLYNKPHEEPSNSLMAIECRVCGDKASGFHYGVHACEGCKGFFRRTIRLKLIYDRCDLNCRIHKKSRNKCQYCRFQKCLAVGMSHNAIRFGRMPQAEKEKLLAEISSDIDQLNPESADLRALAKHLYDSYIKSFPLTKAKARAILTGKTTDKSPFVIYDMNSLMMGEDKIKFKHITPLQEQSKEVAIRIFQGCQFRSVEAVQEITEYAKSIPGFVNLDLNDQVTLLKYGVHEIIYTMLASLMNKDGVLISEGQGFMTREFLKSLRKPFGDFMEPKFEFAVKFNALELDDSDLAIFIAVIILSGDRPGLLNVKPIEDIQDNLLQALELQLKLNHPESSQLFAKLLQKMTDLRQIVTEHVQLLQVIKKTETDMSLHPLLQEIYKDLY
Summary of the method: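 Split-YFP (IFP1/IFP2) PPARg/SRC-1 reporter, HEK293T, 37 °C, 5% CO2; 8 h compound; formaldehyde fix + Draq5; high-content imaging, N/C ratio, ≥350 cells/image, positive direction vs DMSO.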

[3] = target: Peroxisome proliferator-activated receptor gamma (Homo sapiens) (UniProt P37231); assay: OT_PPARg_PPARgSRC1_1440: Odyssey Thera (OT) 24-hour Protein-Complementation Assay for Peroxisome Proliferator-activated Receptor Gamma/ SRC-1 Co-activator (AID 2283388; active = hit-call score of the fitted dose curve at least 0.9, where 1 is the maximum)
Summary of the method: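 HEK293T cells transiently transfected with PPARg and SRC-1 fused via (Gly4Ser)2 linker to split Venus YFP fragments (IFP1/IFP2) were dosed 24 h; fixed, Draq5-stained, imaged at 488/635 nm; nuclear/cytoplasmic fluorescence ratio scored versus DMSO baseline, gain-of-signal.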

[4] = read-out: Tumor necrosis factor receptor superfamily member 6 (Homo sapiens) (UniProt P25445); assay: LTEA_HepaRG_FAS: Life Technologies and Expression Analysis (LTEA) Assay for Fas cell surface death receptor (FAS) using HepaRG (AID 2283447); settings: mRNA level, 48 h; actives raise or lower the signal
Summary of the method: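 FAS transcript level was measured by TaqMan qRT-PCR against three housekeeping genes after 48 h chemical exposure. Cells were HepaRG, 0.5% DMSO vehicle, with a top concentration of 100 uM and half-log dilutions over eight points, in duplicate.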

[5] = read-out: Fatty acid synthase (Homo sapiens) (UniProt P49327); assay: LTEA_HepaRG_FASN: Life Technologies and Expression Analysis (LTEA) Assay for Fatty Acid Synthase (FASN) using HepaRG (AID 2283448); settings: mRNA level, 48 h; actives raise or lower the signal
Summary of the method: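 Differentiated HepaRG cells in serum-free induction medium exposed 48 h in duplicate to eight half-log concentrations, top 100 uM, 0.5% DMSO. FASN mRNA by qRT-PCR normalised to ACTB, GAPDH, POLR2A; bidirectional fit versus DMSO.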

[6] = read-out: Cyclin D2 (CCND2), CCND2 (gene 894); assay: LTEA_HepaRG_CCND2: Life Technologies and Expression Analysis (LTEA) Assay for Cyclin D2 (CCND2) using HepaRG (AID 2283449); settings: mRNA level, 48 h; actives raise or lower the signal
Summary of the method: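 Read-out is CCND2 mRNA level measured by qRT-PCR in human HepaRG liver cells and normalised to three housekeeping genes. Chemicals were applied for 48 h at up to 100 uM, with gain or loss fitted relative to 0.5% DMSO.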

[7] = read-out: Cyclin D1 (CCND1), CCND1 (gene 595); assay: LTEA_HepaRG_CCND1: Life Technologies and Expression Analysis (LTEA) Assay for Cyclin D1 (CCND1) using HepaRG (AID 2283451); settings: mRNA level, 48 h; actives raise or lower the signal;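 as to AC50: TaqMan qRT-PCR transcript level normalised to ACTB GAPDH and POLR2A housekeeping genes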
Summary of the method: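 Differentiated human HepaRG cells in serum-free induction medium were exposed 48 h to eight half-log concentrations up to 100 uM in 0.5% DMSO; mRNA quantified by TaqMan qRT-PCR, normalized to ACTB, GAPDH, POLR2A, fitted bidirectionally versus DMSO.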

[8] = read-out: catalase (CAT), CAT (gene 847); assay: LTEA_HepaRG_CAT: Life Technologies and Expression Analysis (LTEA) Assay for catalase (CAT) using HepaRG (AID 2283452); settings: mRNA level, 48 h; actives raise or lower the signal;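 as to AC50: TaqMan qRT-PCR signal normalized to ACTB GAPDH and POLR2A housekeeping genes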
Summary of the method: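 Expression of CAT was quantified by TaqMan qRT-PCR with ACTB/GAPDH/POLR2A normalization after 48 h chemical exposure of HepaRG. Eight-point half-log series, top 100 uM, in 0.5% DMSO; gain or loss fitted against vehicle.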

[9] = read-out: flavin-containing dimethylaniline monooxygenases 3 (FMO3), FMO3 (gene 2328); assay: LTEA_HepaRG_FMO3: Life Technologies and Expression Analysis (LTEA) Assay for flavin-containing dimethylaniline monooxygenases 3 (FMO3) using HepaRG (AID 2283453); settings: mRNA level, 48 h; actives raise or lower the signal
Summary of the method: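 Differentiated HepaRG cells in serum-free induction medium, exposed 48 h in duplicate to 8 half-log concentrations up to 100 uM in 0.5% DMSO. FMO3 mRNA by qRT-PCR, normalized to ACTB, GAPDH, POLR2A; bidirectional fit vs DMSO.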

[10] = CEETOX_H295R_11DCORT: CeeTox H295R High-throughput Steroidogenesis Assay for 11-Deoxycortisol (11DCORT) (AID 2283432); settings: actives raise or lower the signal
Summary of the method: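 Steroidogenesis in human H295R cells: 48 h chemical exposure after forskolin priming, 11-deoxycortisol measured by LC-MS/MS.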

[11] = CEETOX_H295R_OHPREG: CeeTox H295R High-throughput Steroidogenesis Assay for OH-Pregnenolone (OHPREG) (AID 2283434); settings: actives raise or lower the signal
Summary of the method: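 Hormone levels in spent medium were measured by tandem mass spectrometry following liquid-liquid extraction. Cells (H295R) had been forskolin-stimulated (10 uM, 48 h) before a 48 h chemical exposure at 0.1% DMSO, with activity fitted in both directions against DMSO.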

[12] = CEETOX_H295R_OHPROG: CeeTox H295R High-throughput Steroidogenesis Assay for OH-Progesterone (OHPROG) (AID 2283435); settings: actives raise or lower the signal
Summary of the method: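 H295R adrenal cells prestimulated 48 h with 10 uM forskolin, then exposed 48 h to chemical (0.1% DMSO final). 17alpha-hydroxyprogesterone in medium quantified by HPLC-MS/MS; bidirectional fit versus DMSO, with MTT viability measured in the same wells.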

[13] = CEETOX_H295R_ANDR: CeeTox H295R High-throughput Steroidogenesis Assay for Androstenedione (ANDR) (AID 2283436); settings: actives raise or lower the signal
Summary of the method: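 Read-out is androstenedione secreted into medium, measured by tandem mass spectrometry after liquid-liquid extraction. Cells were H295R, dosed for 48 h per modified OECD 456; activity fitted in both directions relative to DMSO.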

[14] = CEETOX_H295R_CORTIC: CeeTox H295R High-throughput Steroidogenesis Assay for Corticosterone (CORTIC) (AID 2283437); settings: actives raise or lower the signal;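 also: corticosterone secreted into medium quantified by mass spectrometry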
Summary of the method: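 Corticosterone secreted into medium is measured by reverse-phase HPLC with tandem MS following liquid-liquid extraction. Cells are forskolin-stimulated (10 uM, 48 h) before 48 h test exposure; activity fitted in both directions against DMSO.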

[15] = CEETOX_H295R_CORTISOL: CeeTox H295R High-throughput Steroidogenesis Assay for Cortisol (AID 2283438); settings: actives raise or lower the signal;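 also: cortisol secreted into medium quantified by LC-MS/MS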
Summary of the method: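 Forskolin-primed H295R cells (10 uM, 48 h) treated 48 h with test chemical in 0.1% DMSO. Cortisol in medium quantified by MTBE extraction and HPLC-MS/MS; bidirectional fit vs DMSO, MTT viability in same wells.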

[16] = CEETOX_H295R_DOC: CeeTox H295R High-throughput Steroidogenesis Assay for DOC (AID 2283439); settings: actives raise or lower the signal
Summary of the method: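 H295R cells prestimulated 48 h with 10 uM forskolin, then exposed 48 h to test chemical (0.1% DMSO final). Medium 11-deoxycorticosterone measured by HPLC-MS/MS after MTBE extraction; bidirectional fit vs DMSO, viability checked by MTT in same wells.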

[17] = CEETOX_H295R_PROG: CeeTox H295R High-throughput Steroidogenesis Assay for Progesterone (PROG) (AID 2283442); settings: actives raise or lower the signal
Summary of the method: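 H295R human adrenal cells were prestimulated with 10 uM forskolin for 48 h, then exposed to test chemical (0.1% DMSO final) for 48 h. Medium progesterone was MTBE-extracted and quantified by HPLC-MS/MS, with bidirectional fitting against DMSO.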

[18] = read-out: Cyclin Dependent Kinase Inhibitor 1A (CDKN1A), CDKN1A (gene 1026); assay: LTEA_HepaRG_CDKN1A: Life Technologies and Expression Analysis (LTEA) Assay for Cyclin Dependent Kinase Inhibitor 1A (CDKN1A) using HepaRG (AID 2283450); settings: mRNA level, 48 h; actives raise or lower the signal
Summary of the method: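 Differentiated human HepaRG cells, pre-cultured 48 h, were exposed in duplicate for 48 h in serum-free induction medium to eight half-log concentrations up to 100 uM (0.5% DMSO). CDKN1A mRNA was measured by qRT-PCR, normalized to ACTB/GAPDH/POLR2A, bidirectionally fitted versus DMSO.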

Measured: AC50

Fatty acid synthase (Homo sapiens), sequence (P49327 whole entry, looked up): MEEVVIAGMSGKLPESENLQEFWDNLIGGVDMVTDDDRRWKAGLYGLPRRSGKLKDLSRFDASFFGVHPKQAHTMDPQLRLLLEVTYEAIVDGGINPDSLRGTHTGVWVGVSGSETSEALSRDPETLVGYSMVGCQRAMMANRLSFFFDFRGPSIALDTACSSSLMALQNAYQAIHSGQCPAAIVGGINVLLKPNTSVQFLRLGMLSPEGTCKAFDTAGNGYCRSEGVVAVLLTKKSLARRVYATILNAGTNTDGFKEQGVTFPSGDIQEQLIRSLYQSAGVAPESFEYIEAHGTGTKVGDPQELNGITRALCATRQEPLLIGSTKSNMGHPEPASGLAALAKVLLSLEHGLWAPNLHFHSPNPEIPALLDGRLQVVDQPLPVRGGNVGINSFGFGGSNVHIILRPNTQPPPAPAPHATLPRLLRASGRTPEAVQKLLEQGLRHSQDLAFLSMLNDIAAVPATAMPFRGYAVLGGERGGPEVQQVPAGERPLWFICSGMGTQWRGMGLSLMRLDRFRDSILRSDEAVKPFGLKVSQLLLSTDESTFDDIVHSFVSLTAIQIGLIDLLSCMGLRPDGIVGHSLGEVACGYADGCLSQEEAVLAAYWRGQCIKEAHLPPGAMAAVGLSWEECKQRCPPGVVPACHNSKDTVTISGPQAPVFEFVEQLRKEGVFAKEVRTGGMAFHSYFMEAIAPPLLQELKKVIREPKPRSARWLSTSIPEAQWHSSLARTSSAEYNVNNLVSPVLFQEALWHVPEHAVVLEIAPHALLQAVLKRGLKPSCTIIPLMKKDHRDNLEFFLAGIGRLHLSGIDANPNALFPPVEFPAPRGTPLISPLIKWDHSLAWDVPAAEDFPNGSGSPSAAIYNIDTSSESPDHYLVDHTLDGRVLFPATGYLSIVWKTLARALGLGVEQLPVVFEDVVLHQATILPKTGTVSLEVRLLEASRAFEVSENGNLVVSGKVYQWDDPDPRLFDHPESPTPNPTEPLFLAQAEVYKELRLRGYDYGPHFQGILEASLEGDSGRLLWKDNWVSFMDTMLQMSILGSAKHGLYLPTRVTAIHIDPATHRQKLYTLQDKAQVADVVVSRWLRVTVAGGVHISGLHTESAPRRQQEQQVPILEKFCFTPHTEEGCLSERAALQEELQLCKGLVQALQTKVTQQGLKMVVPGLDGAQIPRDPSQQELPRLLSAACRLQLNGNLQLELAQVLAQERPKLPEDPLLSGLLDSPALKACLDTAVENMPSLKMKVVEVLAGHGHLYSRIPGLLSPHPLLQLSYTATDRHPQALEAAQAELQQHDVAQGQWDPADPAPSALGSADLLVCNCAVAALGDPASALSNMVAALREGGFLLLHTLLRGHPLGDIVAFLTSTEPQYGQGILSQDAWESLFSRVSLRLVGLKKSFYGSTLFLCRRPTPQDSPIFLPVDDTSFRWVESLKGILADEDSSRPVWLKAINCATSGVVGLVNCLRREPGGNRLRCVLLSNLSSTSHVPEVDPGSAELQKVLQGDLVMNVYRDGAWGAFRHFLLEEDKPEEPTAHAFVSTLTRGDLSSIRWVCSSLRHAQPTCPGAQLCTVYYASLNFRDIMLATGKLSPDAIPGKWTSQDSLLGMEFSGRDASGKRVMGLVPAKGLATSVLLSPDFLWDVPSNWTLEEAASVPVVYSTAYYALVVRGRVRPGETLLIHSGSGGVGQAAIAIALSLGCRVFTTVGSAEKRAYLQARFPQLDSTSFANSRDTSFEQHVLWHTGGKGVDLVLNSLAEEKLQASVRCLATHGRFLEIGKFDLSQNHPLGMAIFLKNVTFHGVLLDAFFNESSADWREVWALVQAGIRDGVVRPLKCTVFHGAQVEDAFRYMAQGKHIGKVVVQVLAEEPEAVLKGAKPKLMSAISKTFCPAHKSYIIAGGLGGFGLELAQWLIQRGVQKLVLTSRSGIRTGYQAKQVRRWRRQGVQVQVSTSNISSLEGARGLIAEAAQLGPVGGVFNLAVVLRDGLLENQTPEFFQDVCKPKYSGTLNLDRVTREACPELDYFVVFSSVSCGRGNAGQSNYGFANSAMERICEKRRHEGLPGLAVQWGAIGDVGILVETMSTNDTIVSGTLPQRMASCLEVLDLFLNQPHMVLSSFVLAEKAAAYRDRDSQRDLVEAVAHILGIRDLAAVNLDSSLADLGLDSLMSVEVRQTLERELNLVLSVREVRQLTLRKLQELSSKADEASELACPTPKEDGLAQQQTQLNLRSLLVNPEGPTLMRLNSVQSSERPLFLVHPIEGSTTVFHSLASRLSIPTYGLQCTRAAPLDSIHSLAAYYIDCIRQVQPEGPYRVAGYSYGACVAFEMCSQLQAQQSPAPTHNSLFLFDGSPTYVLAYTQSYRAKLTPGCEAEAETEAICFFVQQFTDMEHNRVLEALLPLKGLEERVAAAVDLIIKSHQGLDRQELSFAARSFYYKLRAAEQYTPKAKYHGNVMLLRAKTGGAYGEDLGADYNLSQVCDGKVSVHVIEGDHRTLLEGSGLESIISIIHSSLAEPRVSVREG

O=P(OC(CCl)CCl)(OC(CCl)CCl)OC(CCl)CCl
active: [4] 0.232 µM | [5] 50 µM | [8] 50 µM | [9] 63.8 µM
inactive: [1] | [2] | [3] | [6] | [7]

On1ccccc1=S
inactive: [1] | [2] | [3] | [5] | [7] | [8] | [9]

CCOc1cccc(-n2cc(C(=O)N3CCN(c4cc(C(=O)O)c5ccccc5c4)CC3)nc2-c2ccc(C)cc2)c1
active: [5] 80.5 µM | [7] 82.4 µM | [8] 31.6 µM | [9] 33.1 µM
not listed: [1] | [18]
inactive: all other assays above

COC(=O)CC(=O)OC
active: [5] 50 µM
inactive: [1] | [2] | [3] | [4] | [18] | [7] | [8] | [9]

Nc1nc2ncc(CNc3ccc(C(=O)N[C@@H](CCC(=O)O)C(=O)O)cc3)nc2c(=O)[nH]1
inactive: [1] | [2] | [3] | [4] | [5] | [6] | [7] | [8] | [9]

CCN(C(=O)c1cc(C)cc(OC[C@H](C)Nc2ccncc2)c1)C(C)C
active: [4] 8.02 µM | [5] 5.84 µM | [8] 33.8 µM | [9] 50.7 µM
inactive: [2] | [3] | [18] | [7]

O=C1CCCCCN1
inactive: [2] | [3] | [4] | [5] | [6] | [7] | [8] | [9]

Cc1ccc(S(=O)(=O)O)cc1C
inactive: [1] | [2] | [3] | [4] | [5] | [18] | [7] | [8] | [9]
